CCHF vOTU inh-1 – CCHFV vOTU protease inhibitors, primary screen, biochemical, Pep-AMC substrate, fluorescence; hit rate 0.55% among 370,000; Crimean-Congo hemorrhagic fever virus L polyprotein viral ovarian tumor (vOTU) protease …; inhibition, % at 11.5 µM; AID 651958, 2012; also: 0% = vehicle wells with enzyme and 100% = no enzyme wells
RN4220 kill – growth inhibition of S. aureus RN4220, primary screen, OD600; 16 h; inhibition, % (concentration not given with the values); AID 1259311, 2017; hit rate 0.33% among 330,000; in the data active = inhibition above about 85%;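 also: plate controls were untreated cells for no effect and reference antibiotic for full effect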
Mtb betalactam – beta-lactam sensitization of Mtb H37Rv, H37Rv. M. tuberculosis H37Rv growth with meropenem, percent inhibition. inhibition, % at 25 µM. hit rate 0.27% among 330,000; call rule not given here;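 also: growth measured after seven days incubation then overnight dye step; 0% = bacteria only wells and 100% = bacteria with antibiotic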
MazF activator – activators of E. coli MazEF toxin-antitoxin RNase, primary screen, biochemical, fluorescence, uHTS | Endoribonuclease toxin MazF (Escherichia coli (strain K12)), P0AE70 | FAM/BHQ RNA-DNA oligo cleavage fluorescence, 5 h | activation, % at 20 µM | hit rate 0.32% among 350,000; in the data active = activation above about 50%
Target sequence (P0AE70 whole entry, looked up): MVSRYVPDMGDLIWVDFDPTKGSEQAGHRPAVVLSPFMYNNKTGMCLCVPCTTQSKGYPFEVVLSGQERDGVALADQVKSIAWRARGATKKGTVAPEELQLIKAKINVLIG
ugtP null kill – growth inhibition of ugtP-null S. aureus, primary screen, RN4220 ugtP deletion, OD600. 16 h. growth inhibition, % (test concentration not listed). hit rate 0.54% among 330,000. AID 1259309, 2017; in the data active = growth inhibition above about 68%;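 also: plate controls were untreated wells for no effect and antibiotic for full effect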
3CLpro inhibitor – SARS-CoV 3CLpro protease inhibitors, primary screen, biochemical, quenched FRET. Replicase polyprotein 1ab (Severe acute respiratory syndrome coronavirus), P0C6X7. hit rate 0.14% among 290,000. inhibition, % at 6 µM. recombinant SARS-CoV 3CLpro, quenched FRET peptide cleavage; in the data active = inhibition above about 12%
CCHF vOTU inh-2 – CCHFV vOTU protease inhibitors, confirmation, biochemical, Pep-AMC substrate, fluorescence | shares compounds with CCHF vOTU inh-1 | Recombinant CCHFV vOTU | inhibition, % at 11.5 µM | hit rate 17% among 1,900 | AID 686976, 2013
* marks the source's active call; other numbers are inactive results; . = not tested or not shown. Most compounds without a hit are left out; they make up all but 1.3% or so of the library. Rule as the data show it, unless noted: active = inhibition above about 30%; inactive = the rest.

SMILES	CCHF vOTU inh-1	RN4220 kill	Mtb betalactam	MazF activator	ugtP null kill	3CLpro inhibitor	CCHF vOTU inh-2
Cc1ccc(C2CC=C(C(=O)O)CN2S(=O)(=O)c2ccccc2C)cc1 (configuration not stated)	.	6.8	.	.	-8.0	.	.
CC1CCN(C(=O)c2ccc(CNS(=O)(=O)c3ccc(C(C)(C)C)cc3)cc2)CC1	32.6*	-0.7	5.7	1.7	-10.9	.	-1.7
CC(C)C[C@H]1CN([C@@H](Cc2ccc(O)cc2)CN2CCC[C@@H]2CN2C(=S)NC[C@@H]2Cc2ccccc2)C(=S)N1CC1CCCCCC1	8.9	.	.	.	.	.	.
CC(C)(C)c1csc(NN=Cc2cccnc2)n1	.	-12.4	.	.	-0.7	.	.
CC(C)C[C@@H](CN1CCCC1CN1C(=S)NC[C@@H]1Cc1ccccc1)N1C[C@H](Cc2ccc(O)cc2)N(CCc2ccccc2)C1=S (some centres not stated)	15.3	.	.	.	.	.	.
CCn1c(SCC(=O)NN=C/C=C/c2ccco2)nnc1-c1ccccc1	.	0.2	.	.	-2.7	.	.
Cc1cc(NN=C2CCCc3ccccc32)nc2ccccc12	.	-4.2	.	.	0.6	.	.
C(=Nc1ncnc2sccc12)NOCc1ccccc1	.	3.6	.	.	-8.9	.	.
O=C(Nc1ccc(F)cc1)c1ccccc1Oc1ccc(C(F)(F)F)cc1[N+](=O)[O-]	30.9*	-1.2	1.9	5.7	-15.2	2.4	-4.9
CC1(c2cc([N+](=O)[O-])cc([N+](=O)[O-])c2)CC(C)(C)N(C(=O)c2ccccc2)c2ccccc21 (configuration not stated)	-0.6	-6.0	78.2	0.0	38.2	1.8	.
Cc1ccc(S(=O)(=O)CCC(=O)NCCN2C(=O)S/C(=C\c3ccccc3)C2=O)cc1	40.2*	0.8	1.8	-12.1	-8.4	-0.5	-16.4
Nc1ccc2c(O)cc(S(=O)(=O)O)cc2c1	52.2*	3.4	.	-4.6	3.3	.	-40.2
N#Cc1c(N)n(-c2ccccc2N)c2nc3ccccc3nc12	64.8*	8.7	-4.6	2.1	5.1	4.0	65.0*
O=C(CCCN1C(=O)/C(=C/c2ccccc2)SC1=S)Nc1ccc(C(=O)O)c(O)c1	30.3*	.	9.4	9.3	.	4.8	4.9
COc1ccc(C=NNc2nnc(C)n2N)cc1OC	.	5.1	.	.	4.0	.	.
Cc1nn(-c2cccc(Cl)c2)c2c1C(c1cccnc1)C(C#N)=C(N)O2 (configuration not stated)	35.5*	0.3	5.3	13.1	-7.8	-0.3	-19.8
COC(=O)C1=C(C)N(Cc2ccccc2C(F)(F)F)C(=NCc2ccc(C(F)(F)F)cc2)NC1c1cccc(Cl)c1 (configuration not stated)	35.8*	.	.	.	.	.	-5.4
CSc1nc(N2CCOCC2)c2sccc2n1	3.5	6.5	-1.9	0.6	14.7	3.8	.
Cc1cc(C(=O)OCC(=O)N2CCOCC2)c2ccccc2n1	33.7*	0.4	-10.7	-0.4	-0.2	3.1	-13.4
O=C1CCC(C(=O)N2CSCC2C(=O)O)N1 (configuration not stated)	.	-0.4	.	.	1.5	.	.
CSc1nnc(C(C)(C)C)c(=O)n1N=Cc1ccc(Cl)cc1	.	0.9	.	.	-2.7	.	.
Cc1ccc(S(=O)(=O)C=Cc2ccccc2)cc1	.	9.2	.	.	3.7	.	.
CCOc1ncccc1C(=O)Nc1cc(S(=O)(=O)N2CCOCC2)ccc1OCC(F)(F)F	55.2*	3.1	-8.1	-3.4	-4.2	.	1.5
Oc1c(CN2CCCCC2)cc(Br)c2cccnc12	69.8*	11.7	13.7	-2.1	-23.4	-2.4	-6.5
COc1ccc(C(O)c2nc(-c3ccc4ccccc4c3)cs2)cc1 (configuration not stated)	38.7*	.	.	.	.	.	-21.3
SMILES	CCHF vOTU inh-1	RN4220 kill	Mtb betalactam	MazF activator	ugtP null kill	3CLpro inhibitor	CCHF vOTU inh-2
CC(C)c1ccc(OCC(=O)Nc2cccc(C(=O)Nc3ccccc3C(=O)O)c2)cc1	31.4*	15.1	4.5	7.0	-0.8	10.4	-10.7
CC1=C(C(=O)O)N2C(=O)C(NC(=O)Cc3ccccc3)C2SC1 (configuration not stated)	-10.6	27.3	-8.5	-1.2	37.0	0.7	.
COc1ccc(-n2c(C)cc(/C=N/Nc3nnc(C)n3N)c2C)cc1	91.1*	.	88.4	-0.1	.	-4.4	-8.0
C[N+](C)(C)CCOP(=O)(O)OP(=O)([O-])OCC1OC(n2ccc(N)nc2=O)C(O)C1O (configuration not stated)	.	5.6	.	.	1.5	.	.
CC1(OC(=O)C2CCCC2)C(=O)C=C2C=C(c3ccsc3)N(CCCCO)C=C2C1=O (configuration not stated)	30.1*	4.8	-0.5	-11.7	-5.3	.	34.5*
C[C@@H]1CCCCO[C@H](CN(C)Cc2ccccc2)[C@@H](C)CN([C@H](C)CO)C(=O)c2cc(NC(=O)c3ccccc3)ccc2O1	1.6	.	.	2.6	.	.	.
O=C(CCCC(=O)NC1CCCC1)NC1CCCC1	30.8*	3.7	-5.6	2.2	5.2	-3.0	-16.5
CCOC(=O)CN1C(=O)S/C(=C/c2ccc(N3CCCCC3)o2)C1=O	-2.0	2.4	34.8	30.7	-0.9	3.5	.
CC1(C)CC(=O)C2=C(C1)c1c(ccc3ccccc13)NC2c1cc([N+](=O)[O-])cc([N+](=O)[O-])c1O (configuration not stated)	44.2*	95.1*	-1.9	6.4	89.5*	4.2	13.6
CCc1nnc(N/N=C/c2cccs2)n1N	89.2*	.	72.0	9.3	.	0.2	-2.9
Cc1cccc(NC2=C(NCCO)C(=O)c3ccccc3C2=O)c1	53.8*	19.1	1.1	-17.1	5.3	2.9	15.7
Cc1ccc(CN2C(=O)C[C@@H](NC(=O)OCC3c4ccccc4-c4ccccc43)C/C=C\C2c2ccc(C)cc2)cc1 (some centres not stated)	32.2*	0.9	.	-14.3	-6.0	.	-8.9
Cn1[nH]c(-c2ccccc2)c(C=NO)c1=O	.	6.7	.	.	7.0	.	.
Cc1cc(NN=Cc2ccc(O)cc2O)c2ccccc2n1	.	0.8	.	.	1.0	.	.
CC1CN(C(C)CO)C(=O)c2cccc(NC(=O)c3ccncc3)c2OC1CN(C)S(=O)(=O)c1ccccc1 (configuration not stated)	.	1.8	.	.	-5.9	.	.
CCCCOCCCNC(=O)C[C@H]1C[C@@]2(C(=O)OC)C(=C[C@H](COCc3ccccc3)O[C@@H]2C)N(Cc2ccc3c(c2)OCO3)C1=O	14.1	.	.	.	.	.	.
CC1OC(CC(=O)O)CC2=C1C(=O)c1c(O)cccc1C2=O (configuration not stated)	92.9*	.	.	-7.3	.	.	98.2*
O=C(Cc1c[nH]c2ccccc12)Nc1ccc(Nc2cccnc2)c(-c2ccc(-c3ccccc3)cc2F)c1	30.4*	.	.	.	.	.	-24.7
Cc1cc(N2CCNC[C@@H]2C)ccc1N1CC[C@@H](O)C1	17.0	.	.	.	.	.	.
CC(=NO)C(=O)NCC1CCNCC1	.	-0.3	.	.	2.0	.	.

Screens (PubChem BioAssay)
